The record followed here is PubChem BioAssay (Tox21).

Results filed as inconclusive are left out. Values without a mark were called inactive. Calls follow the shape of the full dose curve.
% is scaled to controls: 0 for no effect and ±100 for the full control effect.

The assay deals with 5-hydroxytryptamine receptor 2A (Homo sapiens) (UniProt P28223). Kind of assay: 5-hydroxytryptamine receptor 2A (HTR2A) small molecule agonists, cell-based qHTS assay (AID 1963587). Also: nearly all actives have a fitted effect of over 30% in size. The conditions noted are these: HTR2A-CHO cells, calcium flux fluorescence, agonist mode; series mostly up to 76.8 µM; activation: at the top concentration. From the text: National Center for Advancing Translational Sciences [NCATS]
Sequence of 5-hydroxytryptamine receptor 2A (Homo sapiens) (P28223 whole entry, looked up): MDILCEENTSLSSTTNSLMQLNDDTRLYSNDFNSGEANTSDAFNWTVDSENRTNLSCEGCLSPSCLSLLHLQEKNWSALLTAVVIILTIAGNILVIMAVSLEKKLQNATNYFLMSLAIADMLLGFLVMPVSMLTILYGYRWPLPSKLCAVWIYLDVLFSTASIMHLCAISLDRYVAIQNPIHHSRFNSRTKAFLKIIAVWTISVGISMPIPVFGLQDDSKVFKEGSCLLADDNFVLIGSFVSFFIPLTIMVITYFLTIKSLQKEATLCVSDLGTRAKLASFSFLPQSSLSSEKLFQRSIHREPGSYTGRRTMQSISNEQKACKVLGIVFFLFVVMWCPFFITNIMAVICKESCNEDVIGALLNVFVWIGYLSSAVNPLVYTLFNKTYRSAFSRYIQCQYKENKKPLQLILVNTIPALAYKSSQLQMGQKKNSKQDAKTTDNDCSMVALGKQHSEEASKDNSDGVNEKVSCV
Division of Preclinical Innovation [DPI]
U.S. Environmental Protection Agency [EPA]
National Institutes of Environmental Health Sciences [NIEHS]
National Toxicology Program [NTP]
U.S. Food and Drug Administration [FDA]
The HTR2A receptor is a subtype of the 5-HT2 receptor that belongs to the serotonin receptor family and is a G protein-coupled receptor (GPCR). The HTR2A-CHO cell line stably expressing human 5-hydroxytryptamine receptor 2A (HTR2A) can be used for screening agonists of interactions between 5-HT2 and its ligands. The HTR2A-CHO calcium flux assay is a homogeneous fluorescence-based assay for detecting the intracellular calcium level using FDSS kinetic plate reader system.
HTR2A-CHO cells were dispensed at 2000 cells/3uL/well in 1536-well black-clear bottom plates using a Multidrop Dispenser. After the assay plates were incubated at a 37 C/5% CO2 incubator for 18 h, 3 uL of Dye Loading Buffer was transferred to the assay plate by a Flying Reagent Dispenser. The assay plates were incubated at 37 C for 1h. For agonist mode, 23 nL of compounds dissolved in DMSO, positive controls or DMSO only was transferred to the assay plate by a pin tool. The fluorescence intensity in the plates was measured using FDSS 7000EX kinetic plate reader for 2 min at 1 sec intervals.
Turning to `CN1CCCC(n2nc(Cc3ccc(Cl)cc3)c3ccccc3c2=O)CC1` (stereo not given), the “activation” value is -7.08% [at 35.6 µM].

As for `CCc1cccc(CC)c1N(COC)C(=O)CS(=O)(=O)O`, the “activation” value is 1.11%.

`CCCC(=O)C(=O)O`: the “activation” value was 2.34%.

Regarding `Cc1nc(C)nc(N2C[C@@H](C)N(c3ccnc([C@@H](C)O)n3)[C@@H](C)C2)n1`, the “activation” value is -0.769% [at 35.6 µM].

In the case of `CCCC[P+](C)(CCCC)CCCC`, the “activation” value is -1.57%.

On to `O=S1(=O)c2cccc3cccc(c23)N1CCCN1CCN(c2ccc(F)cc2)CC1`, for which the “activation” value was -20% [at 35.6 µM].

As for `Cc1ccsc1C(=CCCN1CCC[C@@H](C(=O)O)C1)c1sccc1C`, the “activation” value was -7.97% [at 35.6 µM].

As to `CCOC(=O)C(O)c1ccccc1` (stereo not given), the “activation” value was 1.89% [at 35.6 µM].

`COc1cccc(O)c1`: the “activation” value was -1.05%.

Consider `CCCCCCCCCCCCCC(=O)OCC(O)CO` (stereo not given), for which the “activation” value is -2.14%.

With `CCCCN1C=CN(C)C1`, the activation is 7.66% [at 15.9 µM].

`CC(c1cc(C(C)(C)C)cc(C(C)(C)C)c1O)c1cc(C(C)(C)C)cc(C(C)(C)C)c1O`: the “activation” value is 4.28%.

As for `O=C(O)c1ccccc1C(=O)Nc1ccc(S(=O)(=O)Nc2nccs2)cc1`, the “activation” value was -0.955% [at 35.6 µM].

As to `O=C(O)c1ccc2cc(O)ccc2c1`, the “activation” value is -0.635%.

As for `COc1cc(NS(=O)(=O)c2ccc(N)cc2)ncn1`, the “activation” value is 2.44% [at 35.6 µM].

As to `CCCCNc1ccc(NCCCC)c2c1C(=O)c1ccccc1C2=O`, the activation was -0.354% [at 15.9 µM].

With `CC(=O)CC(=O)OC(C)(C)C`, the “activation” value is -1.55%.

With `O=C(OCC(COC(=O)c1ccccc1)(COC(=O)c1ccccc1)COC(=O)c1ccccc1)c1ccccc1`, the “activation” value was -0.498%.

Consider `Cc1ccc2c(Cl)cc(Cl)c(O)c2n1`, for which the “activation” value is -1.23% [at 35.6 µM].

With `C=CC(OCC)OCC`, the “activation” value is 18.5%.

Regarding `CC(=O)Nc1ccc(OCC(O)CNC(C)C)cc1` (stereo not given), the “activation” value was 2.59% [at 35.6 µM].

Consider `CC(C)=CCCC(C)C=O` (stereo not given), for which the “activation” value is 12.5%.

As for `Cc1ccc(OC(=O)c2ccccc2O)cc1`, the “activation” value was 4.44%.

Regarding `CC(C)SCc1ccco1`, the “activation” value is -0.392% [at 35.6 µM].

Turning to `OC[C@H]1O[C@@H](O[C@@H]2[C@@H](CO)O[C@](O)(CO)[C@H]2O)[C@H](O)[C@@H](O)[C@H]1O`, the “activation” value is 4.45% [at 35.6 µM].

For `Cc1cccc(C(=O)O)c1[N+](=O)[O-]`, the “activation” value was -0.421%.

In the case of `COC(=O)NN`, the “activation” value is 11.5%.

Consider `CC(C)=CCC/C(C)=C\C#N`, for which the “activation” value was -2.14%.

Turning to `CCCCOCCOC(=O)c1cccnc1`, the “activation” value is 28.1% [at 35.6 µM].

As to `O=C(O)C[C@H](O)C[C@H](O)/C=C/c1c(C2CC2)nc2ccccc2c1-c1ccc(F)cc1`, the activation is -5.4% [at 15.9 µM].

For `CC(=O)OCC(C)C`, the “activation” value is 1.62%.

Take `CC(COc1ccccc1)NC(C)C(O)c1ccc(O)cc1` (stereo not given): the “activation” value was -10.1% [at 35.6 µM].

For `O=C(CCN1CCN2CCCC2C1)N1c2ccccc2Sc2ccc(Cl)cc21` (stereo not given), the activation was -9.57% [at 15.9 µM].

Regarding `Cn1c(N)c(N=O)c(=O)n(C)c1=O`, the “activation” value was -0.207%.

In the case of `Nc1ccc(S(=O)(=O)O)c(N)c1`, the “activation” value is 0.117%.

Regarding `NC(=O)c1ccncc1`, the “activation” value is -1.12%.

For `Nc1ccc2cc(S(=O)(=O)O)ccc2c1`, the “activation” value was 2%.

As for `N#Cc1ccc(C/C(=N/NC(=O)Nc2ccc(OC(F)(F)F)cc2)c2cccc(C(F)(F)F)c2)cc1`, the “activation” value is 2.01%.

Turning to `Nc1c2c(nc3ccccc13)CCCC2O` (stereo not given), the “activation” value was -2.49% [at 35.6 µM].

Take `CCCCCCCCCC(=O)N(C)C`: the “activation” value was 2.23%.
